# From PubChem
# HSF1 activator = increases HSF-1 driven luciferase reporter signal; NIH3T3-HGL HSF-1 luciferase reporter, MG132, 8 h; 100% = twice DMSO control signal; hit rate 1.7% among 300,000; activation, % at 9 µM;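 active = mean replicate activation of at least 50% with a set share of replicates each reaching 50%; inconclusive = only one of those two conditions met; inactive = mean below 50% and too few replicates reaching it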;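 note: 0% = median of the neutral control wells and 100% = twice that signal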
# LMP1 NFkB inh = reduces LMP1-driven NF-kappaB luciferase signal. LMP1-induced NF-kappaB luciferase reporter cells, luminescence. inhibition, % at 12.5 µM. hit rate 0.69% among 350,000. AID 504558; in the data active = inhibition above about 41%; inconclusive = no clear call, values can overlap the other calls;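 note: 0% = neutral control wells and 100% = reference inhibitor control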
# HSF1 inhib = HSF1 inhibition; NIH3T3-HGL HSE-luciferase, MG132-induced, luminescence 8 h; active compounds read low; activity change, negative = inhibition, % at 7.5 µM (by protocol); hit rate 0.77% among 300,000;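 active = more than half of replicate wells show activity change below -50%, luminescence cut by over half; inconclusive = some wells, but at most half, below -50%; inactive = no replicate well below -50%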;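 note: luciferase reports HSF-1 transcriptional activity via heat shock element; 0% = median of DMSO wells and -100% = zero luminescence signal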
# TWEAK-Fn14 inh = inhibitors of TWEAK-Fn14 interaction signaling. hit rate 2% among 360,000. TWEAK-stimulated Fn14 reporter cells, luciferase luminescence, 8 h. AID 1159606. inhibition, % at 10 µM; in the data active = inhibition above about 50%
# HSP90 inh = HSP90 refolding inhibition in rabbit reticulocyte lysate | luciferase refolding luminescence, 3 h | inhibition, % at 5.6 µM | hit rate 0.91% among 290,000 | AID 1789;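 active = inhibition above the screen-wide mean plus 3 SD, computed separately per campaign, cut at about 16% in these data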;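 note: 0% = DMSO wells and 100% = 60 µM geldanamycin wells; inhibitors lower the luminescence because luciferase stays unfolded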
# TROY NFkB inh = blocks TROY-dependent signaling in reporter cells; inhibition, % at 10 µM; Q293 LMP1-TROYcd NF-kB luciferase reporter, 4 h; hit rate 0.98% among 360,000;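 active = compounds whose plate-normalised and pattern-corrected inhibition of the luciferase reporter signal at the single screening dose is 50% or more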
# Starred values were filed as active, the others as inactive; ? = inconclusive; . = no result given; ! = a repeat was not active. The list is not random: actives were taken first. Their share in the collection is about 4.7%.
SMILES,HSF1 activator,LMP1 NFkB inh,HSF1 inhib,TWEAK-Fn14 inh,HSP90 inh,TROY NFkB inh
NS(=O)(=O)c1ccc(CCNC(=O)CNC(=O)c2ccc(F)cc2)cc1,5,-7,-3,7,0,12
O=C(CCNC(=O)c1ccc(Cl)cc1)Nc1ncccc1O,-89,-6,-87*,7,-3,-22
COc1ccc(C(=O)N2CCC(C(=O)Nc3ccc4c(c3)OCCO4)CC2)cc1,-35,20,-28,79*,9,48
COc1ccc(C(=O)Nc2ccc3ccccc3c2)cc1OC,64*,-38,25,-10,2,-50
Cc1ccc(C(=O)N2CCSCC2)cc1,-1,2,-3,-14,17*,0
CC(=O)c1c(N2CCN(CCO)CC2)nc(=S)n(-c2ccccc2)c1C,-72,-2,-64*,-10,-1,-3
COc1ccccc1CNc1nc(NCc2ccccc2OC)c2sccc2n1,.,.,.,42,.,57*
CCn1c2ccccc2c2cc(/C=N/n3cn[nH]c3=S)ccc21,14,80*,3,5,4,32
COc1ccc(C2=NOC(C(=O)Nc3c(C)n(C)n(-c4ccccc4)c3=O)C2)cc1 (stereo not given),19,8,-3,0,2,-16
Clc1ccccc1CN(Cc1ccco1)Cc1nnnn1C1CCCC1,69*,6,31,7,1,3
O=C(C1CCCN(c2ncnc3c2nc2n3CCCCC2)C1)N1CCN(c2ccc(Cl)cc2)CC1 (stereo not given),8,-1,6,38,-3,50
CCOc1ccc(CN2CCN(Cc3c(C)nn(CC)c3C)CC2CCO)cc1 (stereo not given),5,1,-3,76*,1,0
O=C1[C@H]2CCCC[C@H]2C(=O)N1CCCCN1CCN(c2nsc3ccccc23)CC1,-12,62*,2,-1,.,0
CCN(CC)CCOc1ccc(/C(=C(/Cl)c2ccccc2)c2ccccc2)cc1,67*!,-28,18,-10,-5,-6
Cc1nnc(N2CCCC(C(=O)Nc3cc(F)ccc3F)C2)c2nn(-c3ccccc3)c(C)c12 (stereo not given),-47,55*,-37,39,5,53*
O=C(N/N=C/c1cccnc1)c1ccc2c(c1)OCO2,-67,-1,-59*,14,-2,-44
Cc1cccc(NC(=O)c2nc[nH]c2C(=O)NC[C@H](C)O)c1,.,9,.,11,.,1
COC(=O)c1ccc(C(=O)OC)c(-n2c(=O)c3ccccc3c3ccccc3c2=O)c1,78*,8,53,-82,-3,3
CN1CCC(N2CCN(C3CN(Cc4ccccc4)S(=O)(=O)C3)CC2)CC1 (stereo not given),.,.,.,0,.,23
CC(CN1CCCCC1)OC(=O)c1ccc2c(c1)OCO2 (stereo not given),3,43*,-5,10,-1,-28
CNC1(C)[C@H]2CC[C@H](C2)C1(C)C (stereo not given in full),.,81*,.,-1,.,-9
COC(=O)c1c(-c2cccc3ccccc23)csc1NC(=O)Cc1ccc(OC)c(OC)c1,-17,2,-7,75*,10,40
O=C1NC[C@@H](CCCCN2CCN(Cc3ccccc3)C(=O)C2=O)N(CCC2CCCCC2)C1=O,.,.,.,8,.,0
c1csc(-c2ccc3ccccc3n2)c1,31,-26,22,-16,-2,-46
CC(/C=N/NC(=O)Cn1cnc2ccccc21)=C\c1ccccc1,-75,13,-66*,3,1,14
SMILES,HSF1 activator,LMP1 NFkB inh,HSF1 inhib,TWEAK-Fn14 inh,HSP90 inh,TROY NFkB inh
Cc1nn(C)c(C)c1C1Nc2ccccc2C(=O)N1O (stereo not given),-3,-5,0,-9,-3,-40
CC1=C(C(=O)N(C)C)CC(CC(=O)NCCCCc2ccccc2)C(=O)N1Cc1ccccc1 (stereo not given),.,3,.,21,.,19
O=C(Nc1ccc2c(c1)OCO2)C1CCCN(S(=O)(=O)Cc2ccccc2)C1 (stereo not given),-7,-11,-3,-4,-2,0
O=C(N/N=C/c1c(O)ccc2ccccc12)c1cccnc1,11,51*,-3,-5,-6,1
Cc1ccc(Cl)cc1NS(=O)(=O)c1ccccc1,.,4,.,-3,.,-11
C[C@@H]1CN([C@@H](C)CO)S(=O)(=O)c2ccc(Br)cc2O[C@H]1CN(C)C(=O)Cc1cccnc1,.,-6,.,-8,.,11
O=c1c(OCc2ccccc2)cccn1Cc1ccccc1,.,-16,.,-4,.,-53
COC(=O)C1=C(Cn2cnc3ccccc32)NC(=O)NC1c1cc(C)ccc1C (stereo not given),8,-2,-5,12,0,-8
COc1cc(SC#N)ccc1N=Cc1c(C)[nH]n(-c2cccc3ccccc23)c1=O,-2,.,-1,.,16*,.
CCCCC[C@@H](C)N1C[C@@H](COCc2ccccc2)Oc2cc(N3CCC[C@H]3COC)ccc2S1(=O)=O,.,.,.,27,.,3
COc1ccc(-c2cn3c(C)c(C(=O)NC(C)C)sc3n2)cc1,-18,-13,4,-4,1,-48
C[C@@H]1ON(C)[C@H]2C[C@H]3c4[nH]c5ccc(-c6ccc7c(c6)OCO7)cc5c4CCN3C[C@@H]12,.,-20,.,85*,.,30
COc1ccc(CN2C(=O)c3ccccc3C2c2nnnn2-c2ccc3c(c2)OCCO3)cc1 (stereo not given),.,.,.,9,.,-15
COc1ccccc1CNC(=O)Nc1nnc([C@H]2C[C@H](O)[C@@H](CO)O2)s1,.,.,.,-9,.,-8
Cn1c(O)c(N=NC(=O)CNC(=O)c2ccccc2)c2ccccc21,-10,-1,-4,-12,6,-5
COc1cc(NC(=O)CN(C)S(=O)(=O)c2ccc(-c3ccc(=O)[nH]n3)s2)cc(OC)c1,-93,3,-91*,14,-2,-21
CN1OC[C@@H]2CN(C(=S)NCCc3ccccc3)[C@H](c3ccc(N4CCCCC4)cc3)C[C@@H]21,.,.,.,-29,.,-14
O=C(O)c1ccc(N=c2oc3cc(O)ccc3cc2C(=O)NCc2ccccc2)cc1,2,-40,4,-3,2,1
COc1ccc(S(=O)(=O)Cc2ccc(C(=O)NCCCN(C)c3ccccc3)o2)cc1,60*,4,27,6,4,8
C[C@H]1CN([C@@H](C)CO)S(=O)(=O)c2ccc(-c3ccccc3)cc2O[C@H]1CN(C)C(=O)C1CCC1,.,8,.,12,.,4
COc1ccc(CN(CC2CCC(C(=O)O)CC2)C(=S)Nc2cc(C)ccc2C)cc1 (stereo not given),.,-5,.,10,4,7
COc1ccc(-c2nc(C3CCCCC3)no2)cc1OC,81*,-9,36,-34,0,-34
COc1ccc(CCN2C(=O)COc3ccccc3C2C(=O)Nc2ccc3c(c2)OCCO3)cc1OC (stereo not given),.,.,.,-9,.,-7
C=CCn1c(SCC(=O)N2CCCCCC2)nc2ccccc2c1=O,-12,4,-5,73*,-2,3
CC(=O)N1CSCC1C(=O)NNS(=O)(=O)c1cccc(C(F)(F)F)c1 (stereo not given),75*,1,19,-1,-1,2
